Results published in the supplement of paper PMC6555819.

Experiments:
Assay in all cases: PBM binding z-score (relative to random genomic background probes); higher = stronger binding; sequences stand for … in GC…GCGATTGACAGCGTAGAATGAAGG
[1] = tested on: RARb homodimer (NR concentration 270 nM)
In short: (§1)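 For binding z-scores, the reference was random background probes on custom Agilent 4×180K protein-binding microarrays. These arrays were incubated 1 h with ligand-free nuclear receptor dimers in PBS pH 7.4, 2% milk, 0.02% Triton X-100, 1 mM DTT, 0.2 mg/mL BSA and 0.4 mg/ml salmon testes DNA. Fluorescence was scanned after antibody detection of each partner (one per run) and regression-normalized.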

[2] = tested on: RARg:RXRa (NR concentration 270 nM, RXRa partner concentration 90 nM)
In short: as §1

[3] = tested on: RARg homodimer (NR concentration 270 nM)
In short: as §1

[4] = tested on: RXRa DBDmut IVT, anti-RXR (DBD mutation: RXRa K156A/R161A, NR concentration 90 nM)
In short: as §1

[5] = tested on: RXRa homodimer (NR concentration 180 nM)
In short: as §1

[6] = tested on: THRa:RXRa (NR concentration 90 nM, RXRa partner concentration 90 nM)
In short: as §1

[7] = tested on: THRa homodimer (NR concentration 90 nM)
In short: as §1

[8] = tested on: VDR:RXRa (NR concentration 270 nM, RXRa partner concentration 90 nM)
In short: as §1

[9] = tested on: VDR homodimer (NR concentration 270 nM)
In short: as §1

Sequence | PBM binding z-score [1] | PBM binding z-score [2] | PBM binding z-score [3] | PBM binding z-score [4] | PBM binding z-score [5] | PBM binding z-score [6] | PBM binding z-score [7] | PBM binding z-score [8] | PBM binding z-score [9]
CCTAGCAGGCAAGGGTCACTCAAGCATTTCGCTT | 3.46 | 4.12 | 3.63 | 0.602 | 4.6 | 2.36 | -0.309 | 2.81 | 0.817
GCATAGAGGTAATACAAGGTGAAAGTCCGATTGT | 1.08 | 0.816 | 0.537 | 0.392 | 0.977 | 4.44 | 0.985 | 0.566 | 0.216
AATAGAGGGTCATCGTAGGCCAGAGTACGCACAG | 3.48 | 5.35 | 5.12 | 2.46 | 5.77 | 4.26 | 0.0486 | 4.64 | 2.55
ACTATTAGTAGACTTAGGGCAACCGATACGACGC | 0.674 | 0.363 | 0.941 | 0.409 | 0.292 | 0.596 | 0.558 | -0.00967 | 0.227
CCGGCTGGGGCATAAGGTTACCATAAGCCAGCCC | 1.62 | 1.83 | 1.05 | -1.59 | 0.983 | 1.93 | 0.912 | -0.119 | -0.374
AGTACGAGGGCAATGAGTTGATAGCACGGGTGGC | 1.2 | 1.06 | 1.62 | 2.1 | 0.711 | 1.07 | -0.111 | 5.08 | 2.98
CGAACTAGGTCATTGTCAGGACAGTGAATAGTAA | 2.62 | 4.33 | 4.35 | 2.31 | 2.37 | 4.27 | 2.09 | 2.52 | 1.82
TGTCAAAGTTCAAAGGTAACGTAAGTATCCACAC | 3.82 | 6.28 | 6.19 | 4.36 | 7.27 | 3.53 | 0.176 | 5.1 | 4.04
CGTCCAAGGTCAGAGAGGTCAATGAATGCCGAGT | 5.42 | 7 | 7.52 | 3.55 | 6.58 | 4.53 | 2.88 | 7.79 | 6.88
AATACAGGGTCATCGTTGGCCAGAGTACGCACAG | 3.58 | 5.68 | 5.14 | 3.53 | 6.56 | 3.95 | 1.53 | 5.13 | 3.86
TAGCCTAGGTCATTGGGCCGGTATAGTACGCATC | 2.86 | 3.58 | 4.08 | 0.933 | 2.62 | 2.67 | 0.961 | 2.11 | 1.35
CAGACAGGGTCAGCTAGGCCAGAGTAGGGACGGC | 3.06 | 4.3 | 4.64 | 1.59 | 4.42 | 3.01 | 0.505 | 3.81 | 0.912
AGAATGAGGTTATACGTAGATAAGGGAAGAAAGT | 0.654 | 1.77 | 1.26 | 1.23 | 2.29 | 2.11 | 0.472 | 1.47 | 0.781
GCTTGTAGATCAAGGTTTAGAAAGACTAAGCTAA | -0.764 | -0.251 | -0.299 | -0.0471 | -0.469 | -0.36 | -0.736 | -0.245 | -0.186
GATACACGGTCAGCTAGAGGCCAGAGTATGGAAA | 1.9 | 2.39 | 2.33 | -0.51 | 0.403 | 0.349 | -0.599 | -0.349 | -0.244
TAGCCTAGGTCATTGAGCCAGTATAGTACGCATC | 2.68 | 3.9 | 4.06 | 1.72 | 2.9 | 2.79 | 0.737 | 2.1 | 1.03
ACTTACGGGGCAACGAGGTTATAGCACGCGTATA | 1.13 | 1.75 | 1.76 | 1.63 | 1.73 | 2.08 | 0.279 | 5.28 | 1.72
ACTAGCACGCCAAGTTTGGGTCACTCAAACAAAG | 1.5 | 0.693 | 0.804 | -0.276 | 0.756 | 2.02 | 0.988 | 0.247 | -0.0889
CCATACGGGTCACTGACAGGTTATAGCATTTGGA | 3.06 | 5.82 | 4.78 | 1.24 | 5.32 | 2.84 | -0.0458 | 3.74 | 1.3
TCTAGCAGGCCAGGGGGTCACTCAAGAGGTACGG | 3.61 | 5.22 | 4.08 | 1.3 | 5.38 | 3.35 | 1.52 | 4.25 | 2.91
TCATATAGGTAAGGGTGAAAGTCGAACGATATGA | 0.703 | 0.914 | 0.595 | 0.475 | 1.36 | 0.89 | -0.108 | 0.991 | -0.201
AATACAGGGTCATCGTAGGCTAGAGTACGCACAG | 3.49 | 5.66 | 5.17 | 3.57 | 6.87 | 4.05 | 1.63 | 5.2 | 4.03
ATCTCTAGGTAACCAAGTTCATTGAATGCCGAAC | 2.07 | 1.42 | 1.35 | 2.39 | 1.29 | 2.2 | 1.25 | 5.68 | 5.53
CCTACTGGGCCACGAAAGGTCAATGATTCAGTGA | 4.81 | 4.94 | 4.64 | 0.165 | 4.81 | 3.66 | 0.66 | 3.4 | 0.883
TGAATGAGATTAAAGATCAGGGAACGTGGCGTCG | -0.824 | -0.0861 | 0.247 | -1.09 | 0.253 | -0.316 | -0.698 | -0.176 | -0.27
CCTACTGGGCCATTCAGATGTCATTGATCATATG | 0.108 | 0.278 | 0.389 | 0.148 | -0.34 | -0.291 | -0.95 | -0.54 | -0.52
